Screening data deposited in PubChem by NMMLSC.
RGS7-Gao – modulates binding of RGS7 to human Galphao. P09471. Multiplexed bead flow cytometry; actives lie on both sides. binding response (% of control), % at 10 µM. 0.35% of 220,000 active. AID 1439; in the data active = binding response below about 49% or above about 150%; inconclusive = no clear call, values can overlap the other calls; inactive = in between;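 also: fluorescent Galphao held in activated GDP-AlF4 state binding bead-coupled RGS7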
Target sequence (P09471 whole entry, looked up): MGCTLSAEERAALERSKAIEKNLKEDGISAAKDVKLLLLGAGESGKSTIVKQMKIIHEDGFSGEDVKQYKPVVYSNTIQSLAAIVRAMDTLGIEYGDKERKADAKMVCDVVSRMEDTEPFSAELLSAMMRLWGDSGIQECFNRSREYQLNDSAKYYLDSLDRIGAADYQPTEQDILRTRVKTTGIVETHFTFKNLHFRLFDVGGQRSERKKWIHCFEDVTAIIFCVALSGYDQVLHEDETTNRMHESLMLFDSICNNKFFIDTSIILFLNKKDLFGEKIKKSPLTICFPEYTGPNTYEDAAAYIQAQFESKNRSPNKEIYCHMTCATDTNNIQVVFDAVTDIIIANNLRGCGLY
RGS4-Gao reg – modulates binding of RGS4 to human Galphao; P09471; Multiplexed bead flow cytometry; actives lie on both sides; binding response (% of control), % at 10 µM; 0.33% of 220,000 active; in the data active = binding response below about 49% or above about 150%; inactive = in between;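 also: fluorescent Galphao activated with aluminum fluoride binding bead-coupled RGS4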
RGS16-Gao HTS – regulators of human RGS16-Galphao interaction; O15492+P09471; bead-based flow cytometry RGS16-Galphao binding, fluorescence; actives lie on both sides; binding response (% of control), % at 10 µM; 0.38% of 220,000 active; AID 1441; call rule not given here;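 also: Galphao activated by GDP with aluminum fluoride before binding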
Target sequence (O15492 whole entry, looked up): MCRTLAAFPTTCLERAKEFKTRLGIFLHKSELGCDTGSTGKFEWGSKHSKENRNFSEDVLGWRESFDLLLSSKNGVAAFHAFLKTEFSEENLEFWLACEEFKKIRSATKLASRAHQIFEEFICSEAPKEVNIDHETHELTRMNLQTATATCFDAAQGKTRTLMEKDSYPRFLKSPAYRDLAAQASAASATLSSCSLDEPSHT
Target sequence (P09471 whole entry, looked up): as the sequence (P09471 whole entry, looked up) above
GSH fluor – compound fluoresces at 488/530 nm on GSH beads | GSH beads flow cytometry, compound fluorescence 488/530 nm; active compounds read high | fluorescence (KMESF) at 10 µM | 0.25% of 190,000 active | AID 1776; in the data active = fluorescence above about 89;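 also: glutathione beads carrying GST-tagged Bcl family fusion proteins plus one bare bead set; values are compound well signal with DMSO vehicle wells as background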
Avidin fluor – avidin bead compound fluorescence profile; Avidin beads, compound fluorescence 488/530 nm, flow cytometry; active compounds read high; 0.38% of 220,000 active; fluorescence (KMESF) at 10 µM; in the data active = fluorescence above about 47
RGS8-Gao reg – modulates binding of RGS8 to human Galphao. P09471. multiplexed bead flow cytometry; actives lie on both sides. response (percent of control binding), % at 10 µM. 0.34% of 220,000 active. AID 1423; in the data active = response below about 60% or above about 140%; inactive = in between;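 also: Galphao activated as the GDP aluminium fluoride complex binding bead-coupled RGS8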
* = called active by the depositor; ? = inconclusive; . = not tested or not shown; [ ] = remark or other dose. This is a sample that favours compounds with a hit; in the whole collection about 1.2% have one here.

SMILES | RGS7-Gao | RGS4-Gao reg | RGS16-Gao HTS | GSH fluor | Avidin fluor | RGS8-Gao reg
COC(=O)c1cccc(NC(=O)c2onc3c2CCCC3)c1 | 101 | 100 | 98 | 16 | 17 | 100
Cc1ccc(-c2ccc(OCC(=O)N3CCOCC3)cc2)cc1 | 104 | 101 | 103 | 31 | 16 | 106
COCCCn1c(SCC(=O)Nc2ccc(C(C)=O)cc2)nc2ccccc2c1=O | 99 | 94 | 92 | 259* | 7 | 100
O=C(CSC1=NCCS1)N1CCOCC1 | 100 | 101 | 107 | 249* | 8 | 103
Cc1cc2nc(-c3ccc(SCC(=O)Nc4ccc5c(c4)OCCO5)nc3)[nH]c2cc1C | 109 | 101 | 101 | 11 | 53* | 101
CC(C)(C)c1ccc(C(=O)NCC(=O)N/N=C/c2ccccc2OCC(=O)O)cc1 | 99 | 98 | 102 | 21 | 11 | 99
CC(=O)Cc1nsc(NC(=O)c2ccc(-c3cccc(C(F)(F)F)c3)o2)n1 | 115 | 110 | 130 | 38 | 53* | 108
CC(=O)NCC(=O)OCC(=O)c1ccc(Br)cc1 | 96 | 98 | 96 | 6 | 15 | 99
CC1=C(C(=O)Nc2ccc(F)c(F)c2)C(c2cccs2)NC(=S)N1 (stereo unspecified) | 102 | 102 | 108 | 6 | 2 | 103
CC(=O)Nc1ccc(NC(=S)Nc2ccc(F)cc2)cc1 | ? | 98 | 102 | 10 | 8 | 102
O=c1[nH]snc1N1CCOCC1 | ? | 102 | 102 | 13 | 10 | 99
CCc1ccc(-c2nc(NC(=S)NC(=O)c3cccs3)sc2C)cc1 | 114 | 99 | 98 | 24 | 57* | 98
COc1ccc(Nc2nc(N)c([N+](=O)[O-])c(NCc3ccccc3)n2)cc1 | ? | 128 | 120 | . | 56* | 101
O=C(CCc1nnc(-c2ccsc2)o1)N1CCc2c(Cl)cccc2C1 | 97 | 98 | 100 | 15 | 12 | 103
COc1ccc(-c2cc3cc(OC)c(OC)cc3c(C)n2)cc1 | ? | 93 | 95 | . | 11 | 94
CCC(C)NS(=O)(=O)c1ccc(OCC(=O)NCc2cccnc2)cc1 (stereo unspecified) | 104 | 103 | 64 | 257* | 4 | 95
CS(=O)(=O)N1CCN(C2C3CC4CC(C3)CC2C4)CC1 (stereo unspecified) | 100 | 101 | 103 | 64 | 29 | 104
COc1ccc(NC(=O)C(NC(=O)c2ccc(=O)[nH]c2)c2ccc(C)cc2)cc1 (stereo unspecified) | 108 | 105 | 110 | 5 | 12 | 102
CCCC(=O)Nc1nc(C)c(-c2csc(Nc3cc(OC)ccc3OC)n2)s1 | 121 | 107 | 102 | 22 | 80* | 101
O=c1cc(-c2ccccc2F)oc2ccccc12 | 94 | 97 | 94 | 18 | 6 | 98
COc1cccc(CN2CCN(Cc3nc(C(C)C)cs3)CC2CCO)c1 (stereo unspecified) | 102 | 99 | 103 | 10 | 11 | 103
Cc1nnc2sc(SCC(=O)Nc3ccc(Cl)cc3)nn2c1=O | 102 | 102 | 102 | 16 | 27 | 103
COc1ccccc1C(O)P(=O)(OC(C)C)c1ccc(N(C)C)cc1 (stereo unspecified) | 101 | 99 | 97 | 65 | 7 | 104
S=C(N/N=C/c1ccccc1Cl)Nc1cccc(Cl)c1Cl | ? | 100 | 100 | . | 8 | 99
CC(=O)c1c(C)[nH]c(C(=O)CSc2nnc(-c3ccco3)o2)c1C | ? | 100 | 100 | 11 | 8 | 100
SMILES | RGS7-Gao | RGS4-Gao reg | RGS16-Gao HTS | GSH fluor | Avidin fluor | RGS8-Gao reg
CCOC(=O)c1cc(-c2ccc(C#N)cc2)nc2c1c(C)nn2CCC#N | 104 | 99 | 93 | 13 | 7 | 100
O=C(CSCc1ccccc1)Nc1cccc(C(=O)Nc2ccc(C(=O)O)cc2)c1 | 117 | 102 | 102 | 19 | 53* | 99
CCc1ccc[n+](-c2nc3ccccc3nc2C(=C=[N-])C#N)c1 | ? | 94 | 88 | . | 7 | 96
CCN(CC)S(=O)(=O)c1ccc2nc(CCl)[nH]c2c1 | 102 | 103 | 99 | 12 | 24 | 100
O=C(c1cc2c(ccc3ccccc32)o1)N1CCN(c2ncc(C(F)(F)F)cc2Cl)CC1 | 100 | 102 | 104 | 277* | 8 | 100
O=C(CSc1nnc(Nc2ccccc2)s1)NCc1ccco1 | 106 | 104 | 107 | 10 | 12 | 102
CC(C)(CN1CCN(c2ccccc2)CC1)NS(=O)(=O)c1ccccc1 | ? | 104 | 99 | . | 8 | 104
CCOC(=O)c1ccc(S(=O)(=O)N2CCN(CC(=O)NC(=O)NC3CCCCC3)CC2)cc1 | 176*[activator] | 188*[activator] | 185*[activator] | 30 | 14 | 152*[activator]
CCOC(=O)C1=C(Cc2ccc(OC)cc2)C(=O)c2ccccc2C1=O | 74 | 73 | 57 | 63 | 1 | 74
Cc1ccc(S(=O)(=O)Nc2nc(C)cc(NCCN)n2)cc1 | 99 | 98 | 103 | 279* | 7 | 99
Nc1nonc1/C(=N/O)N1CCN(CCO)CC1 | 98 | 102 | 101 | 261* | 9 | 98
O=c1oc2ccccc2c(N2CCCCC2)c1[N+](=O)[O-] | 102 | 101 | 103 | 4 | 13 | 100
COC(=O)c1cccc(NC(=O)NC23CC4CC(CC(C4)C2)C3)c1 | 102 | 100 | 102 | 243* | 8 | 102
FC(F)(F)c1nnc2ccc(N3CCCC3)nn12 | 104 | 103 | 106 | 34 | 16 | 102
CCn1c(SCC(=O)N2CC(=O)Nc3ccccc32)nnc1-c1ccoc1C | 99 | 99 | 100 | 260* | 7 | 99
O=C(O)CC(=O)Nc1ccccc1C(=O)O | 94 | 97 | 97 | 31 | 12 | 98
CCOCCCNCc1c(Cl)cccc1Cl | 107 | 108 | 82 | 18 | 60* | 84
O=P(c1ccccc1)(c1ccccc1)c1nc(-c2ccccc2)oc1NCc1ccccc1 | 102 | 102 | 101 | 14 | 12 | 100
N#Cc1c(N)oc(-c2ccccc2)c1-c1ccccc1 | 98 | 100 | 99 | 268* | 10 | 101
CCOc1ccc(-n2c(SCc3ccc([N+](=O)[O-])cc3)nnc2-c2ccc(OC)cc2)cc1 | 101 | 98 | 103 | 16 | 15 | 98
Cc1cnc(NC(=O)CSc2nnc(-c3cccs3)n2C)s1 | 94 | 90 | 92 | 269* | 7 | 95
OC(CNCc1ccco1)Cn1c2ccccc2c2ccccc21 (stereo unspecified) | 102 | 96 | 100 | 263* | 6 | 105
